The text below walks through data of PubChem BioAssay AID1259343 (VanderVen Lab, College of Veterinary Medicine, Cornell …, 2017).

Values joined by “and” are separate entries in the source; they are usually repeats but may differ in a detail not shown here. Equal values may be shown once. The campaign covered roughly 6,200 compounds. About 2,900 (47%) were called active. Rule as the data show it: active = inhibition above about 50%; inactive = the rest. So high a share suggests a set chosen from earlier hits. The list shows a part of the results. Some structures have more than one record in an assay (separate samples or runs), and their calls can disagree.

What is called inhibition is the change of the read-out against control, counted positive when it falls.

A short description of the test: Mycobacterium tuberculosis growth inhibition, primary screen (AID 1259343). As to conditions: inhibition: at 10 µM, stronger effect = higher value; outcome: 10 uM.
As to `COc1ccccc1C=NNC(=O)c1cc(C23CC4CC(CC(C4)C2)C3)[nH]n1`, the inhibition is 99.6% (active). In the case of `N#CCCSc1nc2ccc([N+](=O)[O-])cc2s1`, the inhibition was 52% (active). Under `O=C(NS(=O)(=O)c1ccc2c(c1)OCCCO2)c1ccc(F)cc1` stands -7.16% (inactive); under `Cc1ccc(CC(SCc2ccccc2)C(=O)O)cc1C` (stereo not drawn), 57.4% (active); under `COCCNc1cc(C)nc2c(-c3ccc(Cl)cc3)cnn12`, 98.7% (active).

`Clc1cccc(CN2CCCC(Nc3ccccc3)C2)c1` (stereo not drawn): the inhibition was 59.2% (active). For `COc1cc(C(=O)Nc2cc(Cl)ccc2N2CCSCC2)ccc1C` the value was 12.9% (inactive); for `COc1ccc2oc(=Nc3cccc(C#N)c3)c(-c3nc4ccccc4[nH]3)cc2c1`, -9.36% (inactive). For `O=C(/C=C/c1ccc([N+](=O)[O-])s1)Nc1nnc(C2COc3ccccc3O2)o1` (stereo not drawn) the value was 101% (active); for `COc1ccc(NC(=O)c2ccc(=O)n(C)c2)cc1Br`, 2.47% (inactive). Under `CCOC(=O)C(C)Sc1ncnc2c1nnn2Cc1ccc(Cl)cc1` (stereo not drawn) stands 50.4% (active); under `CCc1ccc(-c2noc(CSc3nnc(-c4ccc5c(c4)OCO5)o3)n2)cc1`, -23.7% (inactive); under `O=C1C(=Cc2cccs2)CCCC1=Cc1cccs1`, 91.6% (active). As for `Cc1ccc(-c2nnc(SCC(=O)c3ccc4c(c3)OCO4)n2C)cc1`, the inhibition was 89.8% (active). For `O=C(O)c1ccc(COc2cccc(Cl)c2)s1` the value was 81.8% (active); for `N#Cc1cccc(S(=O)(=O)Oc2ccc(F)c(F)c2)c1`, 100% (active). For `O=C(Nc1ccn(-c2ccccc2)n1)C1CCCC1` the value was 21.5% (inactive). For `CCc1ncc(CN2CCC(C(=O)Nc3ccc(Oc4ccccc4F)cc3)CC2)cn1` the value was 86.1% (active); for `C(=Nn1c(-c2ccc3c(c2)OCCO3)csc1=NC1CCCCC1)c1cccnc1`, 9.36% (inactive).

Take `O=c1oc2ccccc2c(O)c1C(c1ccc2c(c1)OCO2)c1c(O)c2ccccc2oc1=O`: the inhibition is 54.4% (active). For `CN1CCN(C(c2ccc(Cl)cc2)c2cc(Cl)c3cccnc3c2O)CC1` (stereo not drawn) the value was 90.6% (active). Take `O=S(=O)(Nc1ccc(Cl)cc1F)c1ccc(Cl)s1`: the inhibition is -6.72% (inactive). For `CC(=NNC(=S)NC(C)C)c1cccs1` the value was 104% (active); for `C=CCN(CC(O)COc1ccccc1)CC1CC(c2ccccc2)=NO1` (stereo not drawn), 20.8% (inactive). For the compound `Cc1ccc(C)c(-c2cc(C(=O)NCCC(=O)NCc3ccc(F)cc3)no2)c1`, the inhibition is 71.3% (active). Regarding `CCCc1cc(=O)[nH]c(-n2nc(C)cc2NC(=O)C(CC)c2ccccc2)n1` (stereo not drawn), the inhibition was 102% (active). For `COC(=O)CC(=O)N1CCC(Cc2ccc(-c3ccccc3)cc2)CC1` the value was 87% (active). Under `NC(=O)c1ccc(C(=O)N2CCC(=Cc3ccccc3)CC2)cc1` stands -6.19% (inactive). For `CC(C)CSc1n[nH]c(=S)s1` the value was 100% (active). For the compound `O=C1OC(c2ccccc2Br)=NC1=Cc1ccc2ccccc2c1`, the inhibition was -28.9% (inactive).

For `O=[N+]([O-])c1cccc(-c2csc(Nc3ccc(Cl)cc3)n2)c1`, the inhibition was 88.3% (active). For `CC(C)c1ccc(-n2nnnc2SCC(N)=O)cc1` the value was 32.2% (inactive). As to `O=C(CCC(F)(F)F)N1CCC(CO)(CCc2ccccc2)CC1`, the inhibition was 25.8% (inactive). For `COc1ccccc1Cn1c(C)c(C(=O)NCc2ccccc2C(F)(F)F)sc1=O` the value was 15.1% (inactive); for `COc1cccc(C(=O)Nc2cc(-c3cccs3)nn2-c2nc(C)c(C)c(=O)[nH]2)c1OC`, -24.6% (inactive). For `COc1cccc(OCCCOc2ccc(/C=C3\C(=N)N4N=CSC4=NC3=O)cc2)c1` the value was 88.5% (active).

In the case of `COc1cccc(-c2nc3ccc(-c4cccc(Cl)c4)cn3c2CN2CCNCC2)c1`, the inhibition was 23.2% (inactive). For `O=S(=O)(Nc1ccc(Br)c(C(F)(F)F)c1)c1ccc(F)cc1` the value was 81.1% (active); for `COc1ccc(CC(=O)Nc2cc(C)nn2-c2nc3c(c(=O)[nH]2)CCC3)cc1OC`, 101% (active). On to `Cc1nc(N2CCCC(C)C2)c2cnn(-c3ccc(F)cc3)c2n1` (stereo not drawn), for which the inhibition is 23.5% (inactive). Regarding `O=C(Nc1ccc(F)cc1F)N1CCC(Cc2ccc(-n3cccc3)cc2)CC1`, the inhibition was 51% (active). Under `CN=c1scc(-c2ccc(F)cc2)n1N=C(C)c1ccncc1` stands 18.1% (inactive); under `C(=Nn1c(-c2ccccc2)csc1=NCCc1ccccc1)c1ccccn1`, 21.8% (inactive); under `CCCc1cc(=O)[nH]c(-n2nc(C)cc2NC(=O)c2cccc3ccccc23)n1`, 102% (active). For `O=C(CN(C1CCCCC1)C1CC1)Nc1ccc(Cl)cn1` the value was 37.5% (inactive); for `CCOC(=O)c1nn(-c2ccc(C(C)C)cc2)c(=O)c2c(N)scc12`, 101% (active); for `CCc1c(C)nc(-n2nc(C)cc2NC(=O)C23CC4CC(CC(C4)C2)C3)[nH]c1=O`, -26.4% (inactive). Turning to `N#Cc1cccc(NN=C2CCN(c3ccc(F)cc3)CC2)c1`, the inhibition was 95.8% (active). Consider `Cc1cc2nc(CN(C)Cc3nc(Cc4cccc(C(F)(F)F)c4)no3)[nH]c2cc1C`, for which the inhibition entry is “inactive”. For `COC(=O)c1ccc(CSC(=S)N(C)C)cc1` the value was 82.1% (active); for `CCCCCNC(=O)c1sc2[nH]c(=S)[nH]c(=O)c2c1C`, 36.1% (inactive). Regarding `COC(=O)c1ccc(-c2noc(CN(C)Cc3cccc(-n4cccn4)c3)n2)cc1`, the inhibition is 50.6% (active).

As for `Cc1ccc(-c2ccc(SCC(N)=O)nn2)cc1C`, the inhibition was 37.8% (inactive). Turning to `CCOC(C)c1nc(CN2CCc3cc(Br)ccc32)cs1` (stereo not drawn), the inhibition is 28.4% (inactive).

`CCOc1ccc(NC(=O)c2ccc(Br)s2)cc1`: the inhibition was 8.86% (inactive).

Turning to `O=[N+]([O-])c1cc(S(=O)(=O)C(F)(F)F)ccc1N1CCN(c2ccccc2F)CC1`, the inhibition was 24.3% (inactive). For `CCOc1ccc(N2CC(C#N)=C3c4cc(OC)c(OC)cc4CCN3C2)cc1` the value was 94.9% (active). Under `O=C(Nc1nc(-c2ccc(Cl)cc2)cs1)C1CC(=O)N(C2CC2)C1` (stereo not drawn) stands 21.7% (inactive); under `O=C(CCl)N1CCN(c2cccc(Cl)c2)CC1`, 79.1% (active). For `c1cncc(-c2nc(NC3CCCCCCC3)c3ccccc3n2)c1` the value was 39.2% (inactive); for `COCc1nnc(NS(=O)(=O)c2ccc(Br)cc2)s1`, “inactive”; for `CC(C)NC(=O)CSc1nnc(Nc2ccccc2Cl)s1`, 78.8% (active). For the compound `Cc1nc(N)sc1-c1ccc([N+](=O)[O-])o1`, the inhibition was -7.32% (inactive).

Take `CCC/C=C/c1ccc(NC(C)=O)nc1`: the inhibition was 92.5% (active). Under `CC(Nc1ccc(OCC(F)(F)F)cc1)C(=O)Nc1ccc(Cl)cn1` (stereo not drawn) stands 97% (active). For `COc1ccc(C2=NOC(CNCc3cccc(C(F)(F)F)c3)C2)cc1` (stereo not drawn) the value was 43.6% (inactive); for `Cn1cc(-c2nn(-c3ccccc3)cc2C=NNC(N)=S)c2ccccc21`, 16.3% (inactive). Under `O=C(Nc1ncnc2c1CCC2)c1nc2ccccc2s1` stands 93.3% (active); under `Cc1cccc(C)c1OC1CN(C(=O)C(=O)c2ccco2)C1`, 45.6% (inactive).

Consider `CC(=O)N1N=C(c2ccco2)OC1C(=O)N[C@@H]1C[C@@H]2C[C@H](C1C)C2(C)C` (stereo partly drawn), for which the inhibition is 8.4% (inactive).

Take `CCN1CCN(Cc2ccc(-c3cc4c(N[C@H](C)c5ccccc5)ncnc4[nH]3)cc2)CC1`: the inhibition is 16.6% (inactive). In the case of `O=C(c1cc(F)ccc1F)C1CCCN(Cc2cccc3cnccc23)C1` (stereo not drawn), the inhibition entry is “inactive”. For `COC(=O)c1ccc(CSc2n[nH]c(=S)s2)o1` the value was “inactive”; for `CC/C=C(/C)C(=O)Nc1ccc(-n2nccn2)cc1`, 96.5% (active); for `Cc1cccc(Cn2nc(-c3ccc(Br)cc3)ccc2=O)c1`, 24.7% (inactive).

On to `CC(C)(Cc1ccc2ccccc2c1)NC[C@@H](O)COc1cccc(Cl)c1C#N`, for which the inhibition was 87.4% (active). Under `CCCc1cc(=O)n2[nH]c(C)c(-c3ccccc3)c2n1` stands 78.8% (active) and -6.08% (inactive); under `N#Cc1cc2c(nc1SCC(=O)OCc1ccccc1)CCC2`, 41.5% (inactive). On to `O=S(=O)(c1ccc(Cl)cc1)N1CCCC2CCCCC21` (stereo not drawn), for which the inhibition was 23.9% (inactive). For `CC1CC(OCC(O)CN2CCC(CN3C(=O)c4cccc5cccc(c45)C3=O)CC2)CC(C)(C)C1` (stereo not drawn) the value was 90.1% (active). Under `O=C(CCn1cncn1)Nc1ccc2c(c1)CCC2` stands 87.1% (active); under `CCCCN(C)c1ccc(C(=O)N2CCc3sccc3C2)cc1`, 9.79% (inactive); under `Cc1cc(C)cc(-c2nn(CN3CCOCC3(C)C)c(=S)o2)c1`, -38.7% (inactive). As for `Nc1nc(-c2ccc3c(c2)OCO3)cs1`, the inhibition is -28.1% (inactive). Under `c1ccc(-c2cnc(CN3CCSc4ccccc43)o2)cc1` stands 26% (inactive). Turning to `c1ccc(COc2ccc3c(C4CC4)noc3n2)cc1`, the inhibition was 76.3% (active). Under `CS(=O)(=O)NCc1ccc(Oc2ccccc2F)c(F)c1` stands 1.57% (inactive); under `O=c1[nH]c2sc3c(c2c2ncnn12)CCCC3`, -17.8% (inactive).

As for `CC(C)Cc1csc2nc(Cc3cccs3)[nH]c(=O)c12`, the inhibition is 42% (inactive). As for `O=C1CC(c2ccccc2)CC(=O)C1S(=O)c1ccc(Cl)cc1` (stereo not drawn), the inhibition was 58.1% (active). For `CC[C@@H](C(=O)[C@@H](C)[C@@H](O)[C@H](C)[C@@H]1O[C@@H]([C@@H](CC)C(=O)O)CC[C@@H]1C)[C@H]1OC2(C=C[C@@H](O)[C@]3(CC[C@@](C)([C@H]4CC[C@](O)(CC)[C@H](C)O4)O3)O2)[C@H](C)C[C@@H]1C` (stereo partly drawn) the value was 100% (active); for `Oc1ccc(-c2ccc(I)cc2)cc1`, 20.3% (inactive); for `CC(C)CCNC(=O)c1c(O)nc2sccn2c1=O`, 89.6% (active).

As for `FC(F)Oc1ccc(C2=NNC(=NC3CC3)SC2)cc1`, the inhibition was 18.9% (inactive). Under `Cc1ccc(CC(=O)Nc2ccccc2OC2CCCC2)s1` stands 10.8% (inactive); under `CC(C)c1ccc(C=c2sc(=CC(=O)C(C)(C)C)[nH]c2=O)cc1`, 92.9% (active).

As for `CCCCc1ccc(NC(=O)CCS(=O)(=O)c2ccc(Cl)cc2)cc1`, the inhibition was -52.4% (inactive). For `CC(C)c1ccc(OP(N)(=O)Oc2ccccc2F)cc1` (stereo not drawn) the value was 12.2% (inactive); for `Cc1ccc(NC(=O)CCn2nc3ccccn3c2=O)cc1F`, 57.8% (active); for `O=C(CN1CCc2ccccc2C1)Nc1nc(-c2cc3ccccc3o2)cs1`, 5.08% (inactive).

`COc1cccc(F)c1OCc1nc(CC2CC2)no1`: the inhibition is -44.2% (inactive). Under `O=S(=O)(Nc1nc2ccccc2nc1Cl)c1cccc(C(F)(F)F)c1` stands 38.5% (inactive).

For the compound `Cc1ccc(-n2c(SCC(=O)N3CCNC3=O)nc3sc4c(c3c2=O)CCC4)c(C)c1`, the inhibition is 91.2% (active).
